# Assays:
# [1] = target: T1, Aspartate--tRNA(Asp/Asn) ligase (Mycobacterium tuberculosis (strain ATCC 25618 / H37Rv)) (UniProt P9WFW3); assay: Assay for Asp RNA synthetase-1 from Mycobacterium tuberculosis; assay type: functional; set-up: scale not given: direction of the effect not stated beside the values; settings: 30 µM; note: in the data most compounds retested in dose-response had high values
# T1 sequence (whole entry): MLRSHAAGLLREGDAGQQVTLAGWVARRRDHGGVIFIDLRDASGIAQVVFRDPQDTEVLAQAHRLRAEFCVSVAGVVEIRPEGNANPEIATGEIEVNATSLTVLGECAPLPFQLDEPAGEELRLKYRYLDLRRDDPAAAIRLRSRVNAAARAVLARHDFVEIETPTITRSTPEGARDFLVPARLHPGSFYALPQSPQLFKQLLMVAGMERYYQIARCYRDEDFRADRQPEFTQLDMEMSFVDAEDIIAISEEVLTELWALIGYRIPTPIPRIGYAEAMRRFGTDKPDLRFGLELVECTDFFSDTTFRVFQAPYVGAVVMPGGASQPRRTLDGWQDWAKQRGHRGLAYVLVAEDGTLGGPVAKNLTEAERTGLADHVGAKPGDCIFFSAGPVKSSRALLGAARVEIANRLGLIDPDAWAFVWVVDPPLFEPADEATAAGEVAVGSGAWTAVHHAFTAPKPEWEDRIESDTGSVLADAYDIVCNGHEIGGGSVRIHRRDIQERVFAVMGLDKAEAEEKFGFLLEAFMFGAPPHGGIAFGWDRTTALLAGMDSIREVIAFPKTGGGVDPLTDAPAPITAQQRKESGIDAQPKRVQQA
# [2] = target: Shiga toxin 2 (Escherichia coli O157:H7) (UniProt P09385+P09386); assay: E. coli 0.157:H7 Shiga Toxin SOP - stx2 screening assay; assay type: functional; set-up: scale not given: direction of the effect not stated beside the values; settings: 30 µM
SMILES,Percent Effect [1],Percent Effect [2]
Cc1cc(NC(=O)NCc2ccccn2)n(C)n1,3.94%,-40.7%
Cn1nnc2c1CCN(Cc1ccccc1)C2COCC1CC1 (centres undefined),2.13%,-19.5%
CC(O)CN(CC(=O)NC(=O)NC1CC1)c1ccccc1 (centres undefined),-1.82%,4.59%
COc1cccc(C2CCCN2Cc2nc3c(cnn3C)c(=O)[nH]2)c1 (centres undefined),-4.03%,-6.96%
CC(=O)N1CCN(C(=O)NCc2csc(Br)c2)CC1,0.204%,5.42%
CCC(OC)C(=O)N1CCc2nc(NC)nc(C(=O)N3CCCC3)c2C1 (centres undefined),1.34%,-1.38%
CCNC(=O)c1ccc(CNCc2c(C)nn(C)c2N(C)C)cc1,-0.75%,-25.7%
COc1cccc(CN2CCN(c3ccc4nncn4n3)C(C)C2)c1 (centres undefined),-3.34%,14.8%
Cn1cnnc1C1CCCN(C(=O)NCc2ccc3c(c2)OCO3)C1 (centres undefined),-2.83%,7.83%
Cc1noc(CCCC(=O)NC(C)c2cccnc2)n1 (centres undefined),-0.922%,31.2%
CC(NCc1c(C(C)C)nn(C)c1N1CCOCC1)C(N)=O (centres undefined),-7.54%,-49.6%
CN1CCN(Cc2nc3ccccc3[nH]2)[C@H]2CS(=O)(=O)C[C@H]21,8.03%,-6.1%
Cc1nc(N2CCCC2)nc2c1CCN(C(=O)C1CCCC1)CC2,0.726%,-9.64%
COCCN1C[C@@H]2CN(c3ncccn3)C[C@@H]2C1=O,0.324%,-15.3%
Cc1cc(C)n(CC2CN(CC(=O)Nc3nncs3)CCO2)n1 (centres undefined),1.4%,9.91%
O=C(NCCN1CCOCC1)NCC(O)c1cccc(F)c1 (centres undefined),2.52%,4.91%
Cn1cccc1C(=O)N1CCN(Cc2ccncc2)c2ncccc2C1,0.0582%,-10%

# Reference: ChEMBL document CHEMBL3988442, “University of Dundee, Small-Polar-MMV Screening Library” (2021)
